PubChem BioAssay (NCATS)
Values joined by “and” are separate entries in the source; they are usually repeats but may differ in a detail not shown here. Identical values can stand only once. Active and inactive are the calls of the source. No rule for the calls is given here.

details: Ebola virus entry assay, blue channel fluorescence

SMILES | AC50 | outcome
CCN(CC)C(=S)SSC(=S)N(CC)CC | 7.08 µM (active) | 
Cc1ccc(S(=O)(=O)N[C@@H](CCCCN)C(=O)CCl)cc1 | 14.1 µM (active) | 
Cc1nc(N)nc(N)c1-c1ccc(Cl)c(Cl)c1 | 12.6 µM (active) | 
CC[C@@H](CO)NC(=O)[C@@H]1C=C2c3cccc4[nH]cc(c34)C[C@H]2N(C)C1 | 7.94 µM (active) | 
CC(C)OC(=O)C(C)(C)Oc1ccc(C(=O)c2ccc(Cl)cc2)cc1 |  | inactive
NC(=O)c1cn(Cc2c(F)cccc2F)nn1 |  | inactive
CC(C)NCC(O)COc1cccc2[nH]ccc12 (stereo not given) | 39.8 µM (active) | 
CNCCC(Oc1ccc(C(F)(F)F)cc1)c1ccccc1 (stereo not given) | 8.91 µM (active) | 
CCCCc1nc(Cl)c(CO)n1Cc1ccc(-c2ccccc2-c2nn[nH]n2)cc1 |  | inactive
Cc1ccccc1C(=O)Nc1ccc(C(=O)N2CCCC(O)c3cc(Cl)ccc32)c(C)c1 (stereo not given) | 25.1 µM (active) | 
CCN1/C(=C/C=C/c2sc3ccccc3[n+]2CC)Sc2ccccc21 |  | inactive
O=C1CCC(N2C(=O)c3ccccc3C2=O)C(=O)N1 (stereo not given) |  | inactive
CC1=C(C(=O)O)N2C(=O)[C@@H](NC(=O)[C@H](N)c3ccc(O)cc3)[C@H]2SC1 |  | inactive
CC(C)c1nc(CN(C)C(=O)N[C@H](C(=O)N[C@@H](Cc2ccccc2)C[C@H](O)[C@H](Cc2ccccc2)NC(=O)OCc2cncs2)C(C)C)cs1 |  | inactive
c1ccc(C2CC2)c(OCC2=NCCN2)c1 | 39.8 µM (active) | 
Cn1cc[nH]c1=S |  | inactive
Cc1ccc2c(n1)Oc1ccc(C(C)C(=O)OCC(=O)N(C)C)cc1C2 (stereo not given) |  | inactive
COc1ccc(OC)c(C(O)CNC(=O)CN)c1 (stereo not given) |  | inactive
O=C(CCCN1CCC(O)(c2ccc(Cl)cc2)CC1)c1ccc(F)cc1 | 10 µM (active) | 
Cc1[nH]cnc1CN1CCc2c(c3ccccc3n2C)C1=O |  | inactive
CCCCc1oc2ccccc2c1C(=O)c1cc(I)c(OCCN(CC)CC)c(I)c1 | 3.55 µM (active) | 
CN[C@H]1CC[C@@H](c2ccc(Cl)c(Cl)c2)c2ccccc21 | 2 µM (active) | 
Clc1ccc(CCC(Cn2ccnc2)Sc2c(Cl)cccc2Cl)cc1 (stereo not given) | 25.1 µM (active) | 
CCC[C@H](N[C@@H](C)C(=O)N1[C@H](C(=O)O)C[C@@H]2CCCC[C@@H]21)C(=O)OCC |  | inactive

details: Ebola virus entry assay, ratio channel

SMILES | AC50 | outcome
CCN(CC)C(=S)SSC(=S)N(CC)CC | 7.94 µM (active) and 22.4 µM (active) | 
Cc1ccc(S(=O)(=O)N[C@@H](CCCCN)C(=O)CCl)cc1 |  | inactive
Cc1nc(N)nc(N)c1-c1ccc(Cl)c(Cl)c1 | 28.2 µM (active) | 
CC[C@@H](CO)NC(=O)[C@@H]1C=C2c3cccc4[nH]cc(c34)C[C@H]2N(C)C1 | 10 µM (active) | 
CC[C@@H](CO)NC(=O)[C@@H]1C=C2c3cccc4c3c(cn4C)C[C@H]2N(C)C1 |  | inactive
CC(C)OC(=O)C(C)(C)Oc1ccc(C(=O)c2ccc(Cl)cc2)cc1 |  | inactive
COC(=O)C1=C(C)NC(C)=C(C(=O)OC(C)C)C1c1cccc2nonc12 (stereo not given) |  | inactive
CC(C)NCC(O)COc1cccc2[nH]ccc12 (stereo not given) |  | inactive
CNCCC(Oc1ccc(C(F)(F)F)cc1)c1ccccc1 (stereo not given) | 3.55 µM (active) | 
CCCCc1nc(Cl)c(CO)n1Cc1ccc(-c2ccccc2-c2nn[nH]n2)cc1 |  | inactive
Cc1ccccc1C(=O)Nc1ccc(C(=O)N2CCCC(O)c3cc(Cl)ccc32)c(C)c1 (stereo not given) | 25.1 µM (active) | 
CCN1/C(=C/C=C/c2sc3ccccc3[n+]2CC)Sc2ccccc21 |  | inactive
O=C1CCC(N2C(=O)c3ccccc3C2=O)C(=O)N1 (stereo not given) |  | inactive
Cc1ncc([N+](=O)[O-])n1CCO |  | inactive
CC1=C(C(=O)O)N2C(=O)[C@@H](NC(=O)[C@H](N)c3ccc(O)cc3)[C@H]2SC1 |  | inactive
Cc1ccc(S(=O)(=O)NC(=O)NN2CCCCCC2)cc1 |  | inactive

SMILES | AC50 | outcome
CC(C)c1nc(CN(C)C(=O)N[C@H](C(=O)N[C@@H](Cc2ccccc2)C[C@H](O)[C@H](Cc2ccccc2)NC(=O)OCc2cncs2)C(C)C)cs1 | 22.4 µM (active) | 
c1ccc(C2CC2)c(OCC2=NCCN2)c1 |  | inactive
CC1=NS(=O)(=O)c2cc(Cl)ccc2N1 |  | inactive
Cn1cc[nH]c1=S |  | inactive
Cc1ccc2c(n1)Oc1ccc(C(C)C(=O)OCC(=O)N(C)C)cc1C2 (stereo not given) |  | inactive
COc1ccccc1OCCNCC(O)COc1cccc2[nH]c3ccccc3c12 (stereo not given) | 2.24 µM (active) | 
CCOC(=O)[C@H](CCc1ccccc1)N[C@@H](C)C(=O)N1Cc2ccccc2C[C@H]1C(=O)O |  | inactive
O=C(CCCN1CCC(O)(c2ccc(Cl)cc2)CC1)c1ccc(F)cc1 | 10 µM (active) | 
Cc1[nH]cnc1CN1CCc2c(c3ccccc3n2C)C1=O |  | inactive
CCCCc1oc2ccccc2c1C(=O)c1cc(I)c(OCCN(CC)CC)c(I)c1 | 2.82 µM (active) | 
O=c1[nH]cc(F)c(=O)[nH]1 |  | inactive
CN[C@H]1CC[C@@H](c2ccc(Cl)c(Cl)c2)c2ccccc21 | 1.58 µM (active) | 
CCOC(=O)[C@H](CCc1ccccc1)N[C@@H](C)C(=O)N1[C@H](C(=O)O)C[C@@H]2CCC[C@@H]21 |  | inactive
Clc1ccc(CCC(Cn2ccnc2)Sc2c(Cl)cccc2Cl)cc1 (stereo not given) | 22.4 µM (active) | 
CCC[C@H](N[C@@H](C)C(=O)N1[C@H](C(=O)O)C[C@@H]2CCCC[C@@H]21)C(=O)OCC |  | inactive
